Reference: the antibiotic and cytotoxicity screens of Wong et al. (2023)
In all, about 39,000 compounds went through this assay and about 1,500 (3.8%) were called active. Shown is part of a subset that was picked to be rich in actives.

test system: HSkMC (human skeletal muscle cells); experiment: cytotoxicity call (relative viability < 0.9); details: 10 µM

**Q.** `Cc1ccc(S(=O)(=O)Nc2ccc3c(c2)C(=O)N([C@H](C)CO)C[C@H](C)[C@@H](CN(C)Cc2ccc(C(F)(F)F)cc2)OCCCC[C@@H](C)O3)cc1` was tested. Which cytotoxicity call did it give?
**A.** The cytotoxicity call was “inactive”.

**Q.** `CCc1c(C)c2cc3c(-c4ccccc4)coc3cc2oc1=O` was tested. Which cytotoxicity call did it give?
**A.** Its cytotoxicity call is “inactive”.

**Q.** How did the cytotoxicity call turn out when `C[C@@H]1CN([C@H](C)CO)C(=O)c2cccc(NC(=O)C3CC3)c2O[C@H]1CN(C)S(=O)(=O)c1cn(C)cn1` was run?
**A.** Its cytotoxicity call is “inactive”.

**Q.** For `COc1ccc2c3c([nH]c2c1)[C@H](CO)N(C[C@]13CCN(CC1)CC1CCCC1)C(=O)CN1CCOCC1`, which cytotoxicity call is on record?
**A.** Its cytotoxicity call is “inactive”.

**Q.** With `COc1ccc(S(=O)(=O)Nc2ccc3c(c2)CC(=O)N([C@H](C)CO)C[C@@H](C)[C@H](CN(C)Cc2ccc(Oc4ccccc4)cc2)O3)cc1` as the compound, how does the cytotoxicity call read?
**A.** Its cytotoxicity call is “active”.

**Q.** For `O=C(N[C@@H]1CC=CC[C@H](CC(=O)N(CCO)Cc2ccccc2)C(=O)N[C@@H](Cc2ccccc2)COC1=O)OCC1c2ccccc2-c2ccccc21`, which cytotoxicity call is on record?
**A.** Its cytotoxicity call is “inactive”.

**Q.** Which cytotoxicity call does the source give for `O=C(N[C@H](c1ccc(F)cc1)c1ccc2ccccc2n1)C1CCN(Cc2ccc(Oc3ccccc3)cc2)CC1` here?
**A.** Its cytotoxicity call is “inactive”.

**Q.** For `Cc1ccc(C(=O)Nc2ccc(S(=O)(=O)O)c3cc(S(=O)(=O)O)cc(S(=O)(=O)O)c23)cc1NC(=O)c1cccc(NC(=O)Nc2cccc(C(=O)Nc3cc(C(=O)Nc4ccc(S(=O)(=O)O)c5cc(S(=O)(=O)O)cc(S(=O)(=O)O)c45)ccc3C)c2)c1`, which cytotoxicity call is on record?
**A.** The cytotoxicity call was “inactive”.

**Q.** How did the cytotoxicity call turn out when `C[C@H]1CN([C@@H](C)CO)C(=O)Cc2cc(NC(=O)Cc3cn(C)c4ccccc34)ccc2O[C@@H]1CN(C)Cc1ccc(C(F)(F)F)cc1` was run?
**A.** The cytotoxicity call was “active”.

**Q.** Which cytotoxicity call does the source give for `C[C@@H]1CN([C@H](C)CO)S(=O)(=O)c2ccc(C#CC(C)(C)O)cc2O[C@H]1CN(C)C(=O)C1CCCCC1` here?
**A.** Its cytotoxicity call is “inactive”.

**Q.** How did the cytotoxicity call turn out when `CN(Cc1ccc(/C=C/C(=O)Nc2ccc(-c3ccccc3)cc2N)cc1)CC12CC3CC(CC(C3)C1)C2` was run?
**A.** Its cytotoxicity call is “active”.

**Q.** For `C[C@@H]1CCCCO[C@@H](CN(C)C(=O)c2ccccc2)[C@@H](C)CN([C@H](C)CO)C(=O)c2cc(NC(=O)NC3CCCCC3)ccc2O1`, which cytotoxicity call is on record?
**A.** Its cytotoxicity call is “inactive”.

**Q.** Which cytotoxicity call does the source give for `O=C(NC1CCN(CCCCC2(C(=O)NCC(F)(F)F)c3ccccc3-c3ccccc32)CC1)c1ccccc1-c1ccc(C(F)(F)F)cc1` here?
**A.** Its cytotoxicity call is “active”.

**Q.** `COc1ccc(NC(=O)Nc2ccc3c(c2)CC(=O)N([C@@H](C)CO)C[C@@H](C)[C@H](CN(C)Cc2ccc(Cl)c(Cl)c2)O3)cc1` was tested. Which cytotoxicity call did it give?
**A.** The cytotoxicity call was “inactive”.

**Q.** Which cytotoxicity call does the source give for `C[C@H]1CN([C@@H](C)CO)C(=O)c2cccc(NC(=O)C3CC3)c2O[C@H]1CN(C)C(=O)Nc1ccc2c(c1)OCO2` here?
**A.** Its cytotoxicity call is “inactive”.

**Q.** Which cytotoxicity call does the source give for `C[C@@H]1CN([C@@H](C)CO)C(=O)c2c(c3ccccc3n2C)-c2ccccc2CO[C@@H]1CN(C)Cc1ccc(-c2ccccc2)cc1` here?
**A.** Its cytotoxicity call is “active”.

**Q.** How did the cytotoxicity call turn out when `COc1ccc(NC(=O)Nc2ccc3c(c2)C(=O)N([C@H](C)CO)C[C@H](C)[C@@H](CN(C)C(=O)NC2CCCCC2)OCCCC[C@@H](C)O3)cc1` was run?
**A.** The cytotoxicity call was “inactive”.

**Q.** `O=C(CN1CCOCC1)N[C@H]1CC[C@H](CCNC(=O)Nc2cc(F)ccc2F)O[C@H]1CO` was tested. Which cytotoxicity call did it give?
**A.** The cytotoxicity call was “inactive”.

**Q.** Which cytotoxicity call does the source give for `C[C@H]1[C@@H](O)[C@@H](C)\C=C/C=C\C=C/C=C\C=C/C=C\C=C/[C@@H](O[C@H]2O[C@H](C)[C@@H](O)[C@H](N)[C@@H]2O)C[C@H]2O[C@](O)(C[C@@H](O)C[C@@H](O)[C@@H](O)CC[C@@H](O)C[C@@H](O)CC(=O)O[C@H]1C)C[C@@H](O)[C@@H]2C(=O)O` here?
**A.** The cytotoxicity call was “inactive”.

**Q.** With `CC(=O)[C@]1(O)Cc2c(O)c3c(c(O)c2[C@@H](O[C@@H]2C[C@@H](N)[C@H](O)[C@@H](C)O2)C1)C(=O)c1c(O)cccc1C3=O` as the compound, how does the cytotoxicity call read?
**A.** The cytotoxicity call was “active”.

**Q.** How did the cytotoxicity call turn out when `C[C@@H]1CCCCO[C@H](CN(C)C(=O)Nc2ccc(F)cc2)[C@@H](C)CN([C@@H](C)CO)C(=O)c2cc(NC(=O)CCC(F)(F)F)ccc2O1` was run?
**A.** Its cytotoxicity call is “inactive”.

**Q.** For `C[C@@H]1CN([C@@H](C)CO)C(=O)c2cc(NS(=O)(=O)c3ccc(Cl)cc3)ccc2O[C@@H](C)CCCCO[C@H]1CN(C)CC1CCCCC1`, which cytotoxicity call is on record?
**A.** The cytotoxicity call was “inactive”.

**Q.** Which cytotoxicity call does the source give for `O=C(C[C@H]1C[C@@H]2c3cc(NC(=O)Nc4ccc(C(F)(F)F)cc4)ccc3O[C@@H]2[C@H](CO)O1)NCc1cc(F)ccc1F` here?
**A.** The cytotoxicity call was “inactive”.

**Q.** With `C[C@H](CO)N1C[C@H](C)[C@@H](CN(C)Cc2ccccc2C(F)(F)F)OCc2ccccc2-c2ccccc2C1=O` as the compound, how does the cytotoxicity call read?
**A.** Its cytotoxicity call is “inactive”.

**Q.** How did the cytotoxicity call turn out when `O=C1CCNc2cc3ccccc3cc21` was run?
**A.** The cytotoxicity call was “active”.

**Q.** `COc1cccc(NC(=O)N(C)C[C@H]2OCc3ccccc3-c3c(n(C)c4ccccc34)C(=O)N([C@H](C)CO)C[C@H]2C)c1` was tested. Which cytotoxicity call did it give?
**A.** Its cytotoxicity call is “inactive”.

**Q.** With `Cc1noc(C)c1NC(=O)N(C)C[C@H]1Oc2ccc(NS(=O)(=O)c3cccs3)cc2CC(=O)N([C@@H](C)CO)C[C@@H]1C` as the compound, how does the cytotoxicity call read?
**A.** The cytotoxicity call was “inactive”.

**Q.** `Cc1ccccc1S(=O)(=O)N1C[C@H](O)COC[C@H]2O[C@@H](CC(=O)NCc3ccccc3Cl)CC[C@@H]21` was tested. Which cytotoxicity call did it give?
**A.** Its cytotoxicity call is “inactive”.

**Q.** Which cytotoxicity call does the source give for `C[C@@H]1CN([C@@H](C)CO)S(=O)(=O)c2ccc(Br)cc2O[C@H]1CN(C)C(=O)c1ccncc1` here?
**A.** Its cytotoxicity call is “inactive”.

**Q.** How did the cytotoxicity call turn out when `Cc1ccc(-c2c[nH]c(=S)[nH]2)cc1` was run?
**A.** Its cytotoxicity call is “inactive”.

**Q.** For `C[C@@H]1CN([C@H](C)CO)C(=O)Cc2cc(NC(=O)Nc3ccc(C(F)(F)F)cc3)ccc2O[C@H]1CN(C)Cc1ccc(C(=O)O)cc1`, which cytotoxicity call is on record?
**A.** The cytotoxicity call was “inactive”.

**Q.** How did the cytotoxicity call turn out when `C[C@@H]1CN([C@H](C)CO)C(=O)Cc2cc(NC(=O)Cc3cn(C)c4ccccc34)ccc2O[C@@H]1CN(C)Cc1ccc(Cl)c(Cl)c1` was run?
**A.** The cytotoxicity call was “inactive”.

**Q.** Which cytotoxicity call does the source give for `COc1ccc2c3c(n(c2c1)C)[C@@H](CO)N(C[C@]13CCN(CC1)C(=O)c1ccccc1)C(=O)Nc1ccccc1F` here?
**A.** The cytotoxicity call was “inactive”.

**Q.** With `C[C@@H]1CN([C@@H](C)CO)C(=O)c2cc(NC(=O)Nc3ccccc3)ccc2O[C@H]1CN(C)C(=O)Nc1ccc(C(F)(F)F)cc1` as the compound, how does the cytotoxicity call read?
**A.** The cytotoxicity call was “inactive”.

**Q.** How did the cytotoxicity call turn out when `COc1ccc2c3c([nH]c2c1)[C@H](CO)N(C[C@]13CCN(CC1)C(=O)c1cnccn1)C(=O)c1cnccn1` was run?
**A.** Its cytotoxicity call is “inactive”.

**Q.** Which cytotoxicity call does the source give for `O=C(N[C@H]1C=C[C@H](CC(=O)N2CCOCC2)O[C@H]1CO)c1ccc2c(c1)OCO2` here?
**A.** The cytotoxicity call was “inactive”.

**Q.** Which cytotoxicity call does the source give for `O=C(CCCN1CCC(O)(c2ccc(Cl)cc2)CC1)c1ccc(F)cc1` here?
**A.** Its cytotoxicity call is “inactive”.

**Q.** How did the cytotoxicity call turn out when `C[C@H](CCC(=O)NCC(=O)NCCS(=O)(=O)O)[C@H]1CC[C@H]2[C@@H]3[C@H](O)C[C@@H]4C[C@H](O)CC[C@]4(C)[C@H]3C[C@H](O)[C@]12C` was run?
**A.** The cytotoxicity call was “inactive”.
